Among the data in PubChem BioAssay (NCI) are growth values, retold here.

SMILES strings stand for the structures. Compounds without any hit were thinned out: in the full panel of roughly 83,000, 20% have a hit.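 Negative percent growth values reflect cell death: -40 means 40% of the cells present at the start died, and -100 means all died.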 Values without a mark were called inactive. Activity calls are given as the source filed them. Rule for the calls: active = growth percent below 10; inactive = the rest.

The test has as its system HL-60(TB) leukemia. Description: NCI-60 one-dose screen, 48 h (100 = growth as untreated, 0 = no growth, -100 = all killed). The conditions noted are these: 10 µM unless noted.
On to `O=C(NNc1nc2cc(F)cc(F)c2n2cccc12)c1ccncn1`, for which the growth is -7.85% (active).
The figure for `Cn1cc(C2=C(c3coc4cc(Br)ccc34)C(=O)NC2=O)c2ccccc21` is 44.5%; for `CCN(CC)CCOc1ccc(C(=C(c2ccccc2)C2CCCC2)c2ccc(OCCN(CC)CC)cc2)cc1` it is -40.9% (active); for `CCN(CC)c1ccc(/C=N/NC(=O)c2ccc(S(N)(=O)=O)cc2)cc1` it is 2.37% (active).
The figure for `CCc1nnc(NC(=O)c2cc(-c3ccc(Cl)cc3Cl)oc2C)s1` is 88.5%; for `Nc1ncc(-c2ccc3ncnc(NCc4ccccc4)c3c2)cn1` it is 44.1%; for `COc1ccc(/C=N/NC(=O)c2[nH]c3ccc(Br)cc3c2-c2ccccc2)s1` it is -44.2% (active).
With `CCOC(=O)c1nn(-c2ccc(C)cc2)c(=O)c2c(N)c(C#N)c(-c3ccc(OC)cc3)cc12`, the growth is 125%.
With `CCC(=O)Nc1cc(Nc2cc(NC3CC3)n3ncc(C#N)c3n2)ccc1C`, the growth is 5.84% (active).
Next, `CCN(CC)c1ccc(NC2=C(Cl)C(=O)c3nc(C)ccc3C2=O)cc1`: -34.6% (active); `C#C[C@]1(O)CC[C@H]2[C@@H]3CC=C4c5sc(Nc6cccc(Cl)n6)nc5CC[C@]4(C)[C@H]3CC[C@@]21C`: -15.6% (active).
Next, `CNC(=O)c1cc(Oc2ccc3nc(NC(=O)c4cc(N5CCOCC5)cc(C(F)(F)F)c4)sc3c2)ccn1`: 68%; `O=c1[nH]c2ccccc2cc1CSc1ccccc1Nc1nccc(-c2ccc(Cl)cc2)n1`: 102%.
For `FC(F)(F)c1cc(Br)cc(-c2cc(-c3ccc4c(c3)OCCO4)[nH]n2)c1`, the growth is 6.8% (active).
Take `CC1=C(C)C(=O)C(Nc2ccc(C)cc2)=C(Br)C1=O`: the growth is 68.6%.
Next, `O=C(O)CNS(=O)(=O)c1ccc(Oc2ccc(S(=O)(=O)NCC(=O)O)cc2)cc1`: 91%; `Cc1ccc(-c2nc(SCC(=O)c3ccccc3)nc(Nc3ccc(S(N)(=O)=O)cc3)c2C#N)cc1`: 95.9%; `O=C1C[C@@H](c2ccccc2)Oc2c(Cc3ccccc3O)c(O)c(Cc3cc(Cc4cc(Cc5ccccc5O)ccc4O)ccc3O)c(O)c21`: 95.1%.
Consider `CCCC(=O)NC(c1ccc(N(CC)CC)cc1)c1cc(C)c2cccnc2c1O` (stereo unspecified), for which the growth was -25% (active).
Take `Cc1ccc(C2CC(c3ccc(Nc4nc(NCCO)nc(Nc5ccc(Cl)cc5)n4)cc3)=Nc3c(N)nc(N)nc3N2)cc1` (stereo unspecified): the growth is 10.2%.
Next, `CS(=O)(=O)c1ccc2c(c1)c1c(n2Cc2ccc(Cl)cc2)CCCC1`: 70.5%; `Brc1cccc(-c2cc(-c3cnc4c(c3)OCCO4)n[nH]2)c1`: 21.2%; `COc1cc([C@H]2OC[C@H]3[C@@H]2CO[C@@H]3c2ccc(O)c(OC)c2)ccc1O`: 93.5%.
`CN1C(=O)N(C)C2Nn3c(s/c(=C\c4ccccn4)c3=O)=NC21` (stereo unspecified): the growth was 110%.
As for `COc1ccc([C@H]2c3[nH]c4ccccc4c3C[C@@H]3C(=O)N(C4CCN(Cc5ccccc5)CC4)CC(=O)N23)c(OC)c1`, the growth is 50.7%.
For `Oc1ccc(CSc2nnc(-c3ccc(Cl)cc3)o2)c2cccnc12`, the growth is 12.6%.
The figure for `O=c1c2ccccc2cc2n1CCN=C2c1ccccc1` is 97.8%.
Next, `Cn1ccnc1C(=O)/C=C/C=C/c1ccc(C(=O)Nc2ccc(F)cc2)cc1`: 13.3%; `c1ccc(C(c2nc3ncncc3[nH]2)N2CSc3nc4ncncc4n3C2)cc1` (stereo unspecified): 39.8%.
Next, `CC(=C(c1ccc(OCCN2CCCC2)cc1)c1ccc(OCCN2CCCC2)cc1)c1ccc(Cl)cc1`: -53.7% (active); `Cc1[nH]c(C(=O)Nc2ccccc2OCc2cccc(C(=O)NC3CCCNC3)c2)c(Cl)c1Cl` (stereo unspecified): -53.9% (active).
